# This is a sample that favours compounds with a hit; in the whole collection about 10% have one here.
# BAZ2B block: BAZ2B (human) inhibition | AlphaScreen BAZ2B-H3K14Ac peptide displacement | Potency, µM (top dose mostly 114 µM), inactives show top-dose activity change, negative = inhibition, actives largely listed as inhibitors | 360,000 compounds, 4.4% hits | AID 504333; also: potency is read from the fitted curve at half-maximal effect; % is scaled to controls: 0 for no effect and ±100 for the full control effect; nearly all actives have a fitted effect of over 60% in size
#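 Complex of BAZ2B and biotin-H3K14Ac (50 nM apiece) forms over 30 min at RT, then faces library compounds up to 110 uM for another 30 min; AlphaScreen beads added, 20 min dark incubation, luminescence read.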
# G9a block: G9a (human) methyltransferase inhibition | G9a H3K9 monomethylation, AlphaScreen, 2 h | Potency, µM (top dose mostly 102 µM), for the others: top-dose activity, negative = inhibition, most hits filed as inhibitors | 350,000 compounds, 8.8% hits; also: potency is read from the fitted curve at half-maximal effect; % is scaled to controls: 0 for no effect and ±100 for the full control effect; nearly all actives have a fitted effect of over 75% in size
# Target sequence (Q96KQ7 913-1193 limits assumed): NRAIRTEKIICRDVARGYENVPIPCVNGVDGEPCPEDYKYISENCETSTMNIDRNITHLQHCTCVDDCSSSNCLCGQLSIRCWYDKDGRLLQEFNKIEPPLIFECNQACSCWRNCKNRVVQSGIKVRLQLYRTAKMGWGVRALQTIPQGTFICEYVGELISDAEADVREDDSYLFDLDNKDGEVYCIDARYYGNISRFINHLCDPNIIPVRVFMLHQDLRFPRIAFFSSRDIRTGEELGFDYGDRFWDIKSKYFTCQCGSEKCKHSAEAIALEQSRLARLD
#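 Methyltransferase reactions run at room temperature for 2 h (20 nM enzyme, 500 nM biotin-H3K9 peptide, 20 uM SAM) after a 15 min compound preincubation; product detected by AlphaScreen beads and anti-H3K9me1 antibody.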
# HP1b binding inh: HP1-beta chromodomain-methylated histone interaction inhibition; Potency, µM (doses to about 114 µM), inactives show at the top dose activity change, negative = inhibition, hits mostly inhibitors; P83916; AlphaScreen HP1-beta / biotin-H3K9me3 peptide binding; 390,000 compounds, 0.56% hits; AID 540317; also: potency is read from the fitted curve at half-maximal effect; nearly all actives have a fitted effect of over 70% in size
# Target sequence (P83916 whole entry, looked up): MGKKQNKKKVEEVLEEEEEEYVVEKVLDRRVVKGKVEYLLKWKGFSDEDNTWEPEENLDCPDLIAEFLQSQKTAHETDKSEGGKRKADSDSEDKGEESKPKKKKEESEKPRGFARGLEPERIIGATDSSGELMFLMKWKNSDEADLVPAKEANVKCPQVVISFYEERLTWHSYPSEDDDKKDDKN
#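 AlphaScreen: HP1-beta (50 nM) preformed 30 min with biotin-H3(1-18)K9me3 peptide (50 nM) in PBS pH 7.4, 0.01% Tween-20. Compound added for 30 min at RT, then streptavidin donor/nickel chelate acceptor beads (10 ug/mL) for 30 min.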
# JMJD2A Tudor: JMJD2A Tudor domain (human) inhibition; O75164; AlphaScreen JMJD2A-Tudor / H3K4me3 peptide binding; Potency, µM (highest dose often 114 µM), for inactives: at the top dose activity change, negative = inhibition, hits mostly inhibitors; 390,000 compounds, 4.4% hits; AID 504339; also: potency is read from the fitted curve at half-maximal effect; % is scaled to controls: 0 for no effect and ±100 for the full control effect; nearly all actives have a fitted effect of over 50% in size
# Six1-Eya2 blk: inhibitors of human Six1/Eya2 interaction; 360,000 compounds, 0.56% hits; AlphaScreen GST-Six1/His-Eya2 binding, biochemical; hits give low values; Q15475+O00167; activity change, % (no concentration beside the values); in the data active = activity change below about -65%; inconclusive = mostly about -30% to -63%; also: % is scaled to controls: 0 for no effect and ±100 for the full control effect
#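 GST-Six1 + His-Eya2 (5X stock: 250/500 nM); Tris pH 8.0, 300 mM NaCl, 0.05% BSA, 0.02% Tween 20; GSH donor/Ni acceptor beads; 1 h 37 °C dark; AlphaScreen readout.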
# CtBP-E1A blk: CtBP/E1A binding inhibition | 340,000 compounds, 0.49% hits | activity change, % (concentration not given with the values) | AID 651724 | AlphaScreen GST-E1A/His-CtBP binding, 1536-well; hits give low values; in the data active = activity change below about -65%; inconclusive = mostly about -30% to -63%; also: % is scaled to controls: 0 for no effect and ±100 for the full control effect
#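 AlphaScreen with 125 nM GST-E1A and 125 nM His-CtBP (5X stocks) in Tris pH 8.0, 300 mM NaCl, BSA, Tween 20, TCEP. Compounds preincubated 2 h at 37 deg C, then glutathione donor/nickel acceptor beads added for 1 h at 37 deg C in dark.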
# Numbers without * were called inactive; ? = inconclusive; nt = no result given; [ ] = another dose, or the depositor's remark. Unless noted, calls follow the shape of the dose curve; as a rule, active = well fitted inhibition curve with a large enough effect; inconclusive = small, poorly fitted or top-dose-only effect; inactive = no such curve, though single readings can be large or run the other way.
SMILES,BAZ2B block,G9a block,HP1b binding inh,JMJD2A Tudor,Six1-Eya2 blk,CtBP-E1A blk
CCOc1ccc(NC(=S)NC(=O)/C=C/c2ccc(C)cc2)c([N+](=O)[O-])c1,?,-39%,7%,-18%,-7,-20
CCOC(=O)c1scc(-c2ccccc2)c1S(=O)(=O)Nc1ccc(N(C)C)cc1,20µM*,4.5µM*,?,14µM*,nt,nt
Cc1ccc(C(c2sc3nc(-c4ccco4)nn3c2O)N2CCN(c3ccc(F)cc3)CC2)cc1 (stereo unspecified),-20%,-11%[59 µM],?,?,nt,nt
COc1ccc2cc(/C=C/C(=O)N3CCN(CC(=O)N4CCCCCC4)CC3)ccc2c1,-17%,71µM*,42%,-22%,-7,8
O=C(C[C@H]1C/C=C\CC[C@@H](Cc2ccc(F)cc2)C(=O)OCCNC1=O)NCCO,nt,nt,34%,-24%,6,5
CC(=C/c1ccco1)/C=N/N1CCN(c2ccccc2)CC1,?,-8%,20%,12%,1,6
CCc1ccc(CNC(=O)c2ccc3c(c2)c(C)c(C)n3Cc2ccccc2)cc1,?,-24%[59 µM],22%,?,nt,nt
CCC(C)(C)C1CCc2[nH]nc(C(=O)NCCCNC(=O)OC(C)(C)C)c2C1 (stereo unspecified),3%,-4%[2.33 µM],35%,-21%,2,2
O=C(Nc1cccc([N+](=O)[O-])c1)c1cnccn1,50µM*,13%[59 µM],17%,?,-10,0
COc1ccc(-c2nnc(NC(=O)C3CCCN3S(=O)(=O)c3cccs3)o2)cc1 (stereo unspecified),50µM*,-1%,24%,?,?,-19
CCOCc1nnc(NC(=O)c2cc(Cl)ccc2OC)s1,11%,6.3µM*,26%,-8%,4,-1
Cc1ccc2c(c1)c1c(n2CC(O)CNC2CCCC2)CCCC1 (stereo unspecified),45µM*,20µM*,?,18µM*,?,nt
COc1cc(C2Nc3ccccc3C(=O)N2Cc2ccccc2)ccc1OCc1ccccc1 (stereo unspecified),nt,nt,1%[57 µM],-25%[57.1 µM],nt,nt
CCC(C)NC(=O)Cc1c(C)c2cc3c(cc2oc1=O)OC(C)(C)CC3 (stereo unspecified),11%,12%,14%,-5%,5,10
c1ccc(-c2nn3c(Cn4nnc5ccccc54)nnc3s2)cc1,1%,3.2µM*,?,?,-2,10
NNc1nc2ccc(F)cc2s1,45µM*,?,-38%,?,-23,-1
CC(C)Cn1c(-c2csc(C(C)C)c2)n[nH]c1=S,-34%,5µM*,-10%,?,8,0
CC1CCCCN1C(=O)CSc1nc2ccccc2nc1Cc1ccc(Cl)cc1 (stereo unspecified),4%,17%[59 µM],30%[57 µM],-6%,nt,nt
O=C(O)CC12CC3CC(C1)CC(n1ncc(NCc4ccco4)c(Cl)c1=O)(C3)C2,11%,-45%,6%,-7%,10,5
Cc1ccc(S(=O)(=O)Nc2cc3c(C(=O)O)c(C)oc3c3ccccc23)c(C)c1,50µM*,50µM*,?,?,9,11
O=C(NCCc1ccccc1)C1(c2cccs2)CCOCC1,-12%,-2%[59 µM],7%,-13%,nt,nt
O=C(CCCSc1nc2ccccc2[nH]1)NCc1ccc(Cl)cc1,-2%,10µM*,43%,-17%,-2,nt
O=C(c1ccco1)N1CCN(S(=O)(=O)c2ccc(C3CCCCC3)cc2)CC1,8%,2%[12.7 µM],17%,-13%,-3,1
Nc1ccc(N2CCCCC2)c(S(=O)(=O)Nc2ccccc2Cl)c1,?,14µM*,?,?,-25,-17
COc1ccc(-n2c(COc3ccc(Cl)cc3)nnc2SCc2ccc(C#N)cc2)cc1,2%,-8%[12.7 µM],24%,-14%,-5,-8
SMILES,BAZ2B block,G9a block,HP1b binding inh,JMJD2A Tudor,Six1-Eya2 blk,CtBP-E1A blk
COc1ccc(-c2cn(-c3cccc(C)c3)c(=O)[nH]2)cc1OC,?,28µM*,20%,-23%,3,2
O=C(NC(=Nc1nc2ccccc2o1)NC(=O)c1ccccc1)c1ccccc1,-1%,11%,12%,-18%,-6,-13
Cc1ccc(CNC(=O)C2c3ccccc3C(=O)N3CCc4ccccc4C23)o1 (stereo unspecified),?,32µM*,-1%,-20%,-1,-7
COc1ccc(N2CCN(S(=O)(=O)CCNC(=O)c3ccc(Br)o3)CC2)cc1,-6%,79µM*,25%,-17%,0,-4
Cc1ccc(/C=C/C(=O)Nc2ccc(N(C)C)cc2)o1,35µM*,4µM*,?,50µM*,?,-22
CCN(C(=O)CSc1ncccn1)c1c(N)n(Cc2ccccc2)c(=O)[nH]c1=O,-6%,50µM*,21%,-17%,9,-11
O=C(/C=C/c1ccco1)N(Cc1cccc(F)c1)C1CCS(=O)(=O)C1 (stereo unspecified),-26%,40µM*,23%,-24%,-3,0
Cc1ccsc1/C=N/n1c(-c2ccccn2)n[nH]c1=S,8.9µM*,2.2µM*,32%,3.2µM*,-78*,?
CCN(CC)S(=O)(=O)c1ccc(N2CCCC2)c(NS(=O)(=O)c2ccc(OC)cc2)c1,-7%,35µM*,34%,-21%,-2,-11
O=C(NCCCN1CCCC1=O)c1c(O)nc2sccn2c1=O,-34%,-8%,10%,35µM*,-2,-18
COc1ccc(NC(=O)C2(C)CCN2Cc2ccccc2Cl)cc1OC (stereo unspecified),nt,nt,nt,nt,-14,-24
CCOc1ccccc1C1c2[nH]c3ccccc3c2C[C@H]2C(=O)N(C3CCN(Cc4ccccc4)CC3)CC(=O)N12 (stereo partly specified),?,?,-12%,?,?,-12
Cc1c(O)ccoc1=O,-21%,-122%[59 µM],32%,28µM*,-1,8
Cc1oc2c(c1C(=O)NCc1cc(C(=O)O)co1)CCCC2,0%,-3%,44%,-7%[57.1 µM],-3,-1
COc1ccc(NC(=O)c2cc3ccccc3cc2OC)cc1,6%,28%,?,?,15,0
Cc1ccnc(OC(C(=O)O)C(OCc2ccccc2)(c2ccccc2)c2ccc(C(F)(F)F)cc2)n1 (stereo unspecified),?,nt,28%,6%,-1,nt
CCOC(=O)CCNC(C)C1COc2ccccc2O1 (stereo unspecified),-100%,2.2µM*,2%,2.8µM*,8,-2
Cc1ccc(OCc2nnc(SCC(=O)c3ccccc3)n2-c2ccccc2)cc1,9%,?,54%,-26%,12,30
CC(C)c1ccc(OCc2ccc(C(=O)N(C)C)o2)cc1,?,5%,45%,-17%,1,-3
Cc1cccc(NS(=O)(=O)c2nnc(NC(=O)CC(C)C)s2)c1,8%,11%,44%,-4%,-1,nt
Cc1nn(Cc2cccc(C(=O)O)c2)c(C)c1[N+](=O)[O-],-12%,12%,30%,-8%,-2,1
O=C(/C=C/c1ccccc1)Oc1cccc(C(=S)N2CCOCC2)c1,0%,40µM*,-12%,-13%,-69*,-5
CN1C=CC=C/C1=C1\SC(=S)N(c2ccccc2)C1=O,?,18µM*,-35%,-34%,0,-2
CCOC(=O)C1CCN(Cc2cn(C)nc2-c2ccc(Oc3ccccc3)cc2)CC1,-2%,nt,40%,-15%,-2,2
Oc1cccc(/C=N/NC(=S)NCCN2CCOCC2)c1O,8.9µM*,3%[12.7 µM],31%,22µM*,-69*,-94*
